# Reference: PubChem BioAssay (Tox21)
# Results filed as inconclusive are left out. Entries that show only a call come without a potency. Calls of active or inactive are those of the source. Unless noted, the call rests on the fitted dose curve.
# Tests used:
# [1] = Nuclear factor erythroid 2-related factor 2/antioxidant responsive element (Nrf2/ARE) small molecule agonists: qHTS cell viability counter screen in human keratinocytes (AID 1919968; active means well fitted curve in the direction sought with a large enough effect in the repeat runs; an effect the other way counts as inactive or inconclusive; further: nearly all actives have a fitted effect of over 55% in size)
# In short: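 HaCaT ARE reporter line, 1,500 cells/well; 5 h settle, 37 C/5% CO2; cpd in DMSO pinned; 23 h exposure; CellTiter-Fluor, 1 h; fluorescence.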
# [2] = Nuclear factor erythroid 2-related factor 2/antioxidant responsive element (Nrf2/ARE) small molecule agonists: luciferase reporter gene qHTS assay in human keratinocytes (AID 1919969); further: nearly all actives have a fitted effect of over 35% in size
# [3] = biological target: Gonadotropin-releasing hormone receptor (Homo sapiens) (UniProt P30968); test: Human gonadotropin-releasing hormone receptor (GnRHR) small molecule agonists, calcium flux assay in GnRHR-HEK293 cells (AID 1920063); further: nearly all actives have a fitted effect of over 35% in size
# In short: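 GnRHR-HEK293, 1500 cells/well, 18 h 37 C/5% CO2; Ca dye 1 h 37 C; cpd pinned (DMSO), agonist mode; kinetic FL 480/540, 3 min, 1 s reads; 15 conc, n=3.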
# [4] = biological target: KiSS-1 receptor (Homo sapiens) (UniProt Q969F8); test: Human kisspeptin (KISS1R) small molecule agonists, calcium flux assay in KISS1R-HEK293 cells (AID 1920064; active means well fitted curve in the direction sought with a large enough effect in the repeat runs; an effect the other way counts as inactive or inconclusive)
# In short: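 Stable human KISS1R HEK293 line; 18 h plating, 37 C/5% CO2; calcium dye 1 h 37 C; compound pin transfer; kinetic fluorescence Ex/Em 480/540, 3 min.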
# [5] = G protein-coupled receptor (GPCR) small molecule agonists, calcium flux assay: HEK293 wild type cell line counter screen (AID 1920065)
# In short: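 Kinetic fluorescence at Ex/Em 480/540, recorded every second over 3 min, served as the read-out after compound addition. Each compound was tested at 15 concentrations in triplicate on cells pre-loaded with calcium dye for 1 h.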
# [6] = p53 small molecule agonists, cell-based qHTS assay with human liver microsomes (AID 1963577);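 further: p53 response element beta-lactamase reporter cells with liver microsomes plus NADPH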
# In short: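 p53RE-bla cells; 5 h settle, 37 C/5% CO2; cpd + HLM 0.5 mg/mL + NADPH 0.5 mg/mL (final); 16 h 37 C; LiveBLAzer 2 h RT dark; fluorescence readout.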
# [7] = p53 small molecule agonists, cell-based qHTS assay with rat liver microsomes (AID 1963578)
# In short: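 Rat liver microsome activation: microsomes 0.5 mg/mL, NADPH 0.5 mg/mL final; p53RE-bla cells, 16 h 37 C; LiveBLAzer readout, 2 h RT dark.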
# [8] = p53 small molecule agonists, cell-based qHTS assay with human liver microsomes: qHTS cell viability counter screen (AID 1963579); further: nearly all actives have a fitted effect of over 45% in size
# In short: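 Luminescent CellTiter-Glo read-out, 30 min at room temperature, gauged cytotoxicity in p53RE-bla cells exposed 16 h at 37 C to DMSO-dissolved compounds with metabolic activation by human liver microsomes and NADPH, each 0.5 mg/mL final.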
# [9] = p53 small molecule agonists, cell-based qHTS assay with rat liver microsomes: qHTS cell viability counter screen (AID 1963580); further: nearly all actives have a fitted effect of over 45% in size
# In short: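 p53RE-bla HCT-116 cells (4,000/well) rested 5 h at 37 C, then given Tox21 compounds in DMSO with rat liver microsomes (0.5 mg/mL final) plus NADPH (0.5 mg/mL final) for 16 h at 37 C. Viability read by CellTiter-Glo luminescence after 30 min at room temperature.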
# [10] = p53 small molecule agonists, cell-based qHTS assay: qHTS cell viability counter screen (AID 1963581); further: nearly all actives have a fitted effect of over 45% in size
# In short: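 HCT-116 p53RE-bla cells, 4,000/well, plated 5 h before compound pin transfer; 16 h at 37 C; bla substrate 2 h RT; then CellTiter-Glo, 30 min RT, luminescence.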
# [11] = p53 small molecule agonists, cell-based qHTS assay (AID 1963582; active means well fitted activation curve with a large enough effect in the signal ratio in the repeat runs, not every such curve was filed as active; the % refers to the signal ratio)
# In short: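 Reporter line: p53RE-bla. Pre-incubation 5 h, 37 C, 5% CO2; compound (DMSO, pin tool) 16 h, 37 C; B/G FRET substrate 2 h RT; fluorescence intensity read.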
# [12] = biological target: 5-hydroxytryptamine receptor 2A (Homo sapiens) (UniProt P28223); test: 5-hydroxytryptamine receptor 2A (HTR2A) small molecule antagonists, cell-based qHTS assay (AID 1963586); further: nearly all actives have a fitted effect of over 45% in size
# In short: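 Antagonist-mode intracellular calcium assay: DOI (4 nM) added after 5 min compound pre-incubation at room temperature to dye-loaded HTR2A-CHO cells. Fluorescence followed for 3 min, sampled every second.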
# [13] = biological target: 5-hydroxytryptamine receptor 2A (Homo sapiens) (UniProt P28223); test: 5-hydroxytryptamine receptor 2A (HTR2A) small molecule agonists, cell-based qHTS assay (AID 1963587); further: nearly all actives have a fitted effect of over 30% in size; further: potency means the concentration at half of the fitted maximal effect
# In short: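 HTR2A-CHO cells, plated 18 h at 37 C/5% CO2, dye-loaded 1 h at 37 C; compounds in DMSO added by pin tool (agonist mode). Intracellular calcium flux read as kinetic fluorescence on FDSS over 2 min at 1 s intervals.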
# [14] = biological target: Muscarinic acetylcholine receptor M1 (Homo sapiens) (UniProt P11229); test: Cholinergic receptor muscarinic 1 (CHRM1) small molecule antagonists, cell-based qHTS assay (AID 1963588); further: nearly all actives have a fitted effect of over 40% in size
# In short: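 CHRM1-CHO calcium-flux assay, antagonist mode. Cells were seeded 18 h, dye-loaded 1 h at 37 C and given compound for 5 min at RT, then acetylcholine was added at 50nM. FDSS fluorescence was read 3 min; 15 concentrations, three runs.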
# [15] = biological target: Muscarinic acetylcholine receptor M1 (Homo sapiens) (UniProt P11229); test: Cholinergic receptor muscarinic 1 (CHRM1) small molecule agonists, cell-based qHTS assay (AID 1963589); further: nearly all actives have a fitted effect of over 35% in size
# In short: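 Human M1 in stable CHO line; 18 h plating, 1 h dye load 37 C; cpd added (agonist mode); Ca2+ fluorescence kinetic read, 1 s intervals; 15 conc, 3 runs.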
# [16] = cAMP Responsive Elements (CRE) small molecule agonists, cell-based qHTS assay (AID 1963590)
# In short: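 HEK 293T CRE-bla, 2,000 cells/well, 18 h preincubation 37 C/5% CO2; cpds (DMSO) pinned, 3 h; LiveBLAzer B/G FRET substrate, 2 h RT.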
# [17] = cAMP Responsive Elements (CRE) small molecule antagonists, cell-based qHTS assay (AID 1963591; active means well fitted inhibition curve with a large enough effect in the signal ratio in the repeat runs, not every such curve was filed as active; the % refers to the signal ratio)
# In short: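 Beta-lactamase reporter read by FRET substrate (LiveBLAzer B/G) after 2 h at room temperature. CRE-bla HEK293T cells had received compound plus 0.25 uM (final) NKH477 for 3 h at 37 °C.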
# [18] = biological target: Beta-2 adrenergic receptor (Homo sapiens) (UniProt P07550); test: Adrenergic beta2 receptor (ADRB2) small molecule antagonists, cell-based qHTS assay (AID 1963592); further: series mostly up to about 92 µM; nearly all actives have a fitted effect of over 50% in size
# In short: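 Cells (CHO, stable ADRB2 overexpression) incubated 18-20hr at 37C; compounds added from DMSO; agonist mix (1nM isoproterenol, 100uM IBMX, 25uM Ro-20-1724) added; 0.5hr RT; d2-cAMP and anti-cAMP-cryptate added; 1hr RT; 665/615 nm read.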
# [19] = biological target: D(2) dopamine receptor (Homo sapiens) (UniProt P14416); test: Dopamine D2 receptor (DRD2) small molecule antagonists, cell-based qHTS assay (AID 1963595; active means well fitted inhibition curve with a large enough effect in the signal ratio in the repeat runs, with a control signal flat; the % refers to the signal ratio)
# In short: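 HEK293 cells stably expressing DRD2, preincubated with 0.1 mM Ro20-1724 and compounds 10 min, were stimulated with 200 nM NKH477 plus 12 nM quinpirole for 30 min at room temperature; cAMP measured by HTRF (665/620 nm).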
# [20] = biological target: D(2) dopamine receptor (Homo sapiens) (UniProt P14416); test: Dopamine D2 receptor (DRD2) small molecule agonists, cell-based qHTS assay (AID 1963594); further: nearly all actives have a fitted effect of over 35% in size
# In short: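 HEK293 cells stably expressing DRD2 were cultured 24 h at 37 C, then given Ro20-1724 (0.1 mM final) and compounds for 10 min at room temperature. NKH477 (200nM) was then added for 30 min. cAMP was read by HTRF.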
# Chain of Gonadotropin-releasing hormone receptor (Homo sapiens) (P30968 whole entry, looked up): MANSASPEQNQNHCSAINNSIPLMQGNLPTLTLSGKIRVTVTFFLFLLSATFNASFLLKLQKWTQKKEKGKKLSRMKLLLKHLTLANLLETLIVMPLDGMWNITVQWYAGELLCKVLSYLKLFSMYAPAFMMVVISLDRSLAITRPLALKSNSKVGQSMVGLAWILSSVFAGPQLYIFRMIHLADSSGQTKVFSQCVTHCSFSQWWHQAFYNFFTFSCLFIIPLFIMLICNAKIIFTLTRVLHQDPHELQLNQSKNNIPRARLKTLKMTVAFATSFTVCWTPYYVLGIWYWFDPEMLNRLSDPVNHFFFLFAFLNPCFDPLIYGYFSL
# Chain of D(2) dopamine receptor (Homo sapiens) (P14416 whole entry, looked up): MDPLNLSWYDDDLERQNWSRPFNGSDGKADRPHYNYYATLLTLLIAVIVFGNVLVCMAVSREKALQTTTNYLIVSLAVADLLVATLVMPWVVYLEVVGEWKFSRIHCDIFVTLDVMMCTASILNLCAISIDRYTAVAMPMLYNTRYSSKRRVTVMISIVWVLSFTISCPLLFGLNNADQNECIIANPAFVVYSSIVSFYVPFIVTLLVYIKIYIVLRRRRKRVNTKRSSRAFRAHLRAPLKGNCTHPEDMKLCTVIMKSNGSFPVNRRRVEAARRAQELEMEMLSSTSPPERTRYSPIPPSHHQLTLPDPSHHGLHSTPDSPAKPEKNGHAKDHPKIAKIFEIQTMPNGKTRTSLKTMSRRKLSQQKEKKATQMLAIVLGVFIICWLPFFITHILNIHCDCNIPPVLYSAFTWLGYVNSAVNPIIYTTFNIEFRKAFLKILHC
# Chain of 5-hydroxytryptamine receptor 2A (Homo sapiens) (P28223 whole entry, looked up): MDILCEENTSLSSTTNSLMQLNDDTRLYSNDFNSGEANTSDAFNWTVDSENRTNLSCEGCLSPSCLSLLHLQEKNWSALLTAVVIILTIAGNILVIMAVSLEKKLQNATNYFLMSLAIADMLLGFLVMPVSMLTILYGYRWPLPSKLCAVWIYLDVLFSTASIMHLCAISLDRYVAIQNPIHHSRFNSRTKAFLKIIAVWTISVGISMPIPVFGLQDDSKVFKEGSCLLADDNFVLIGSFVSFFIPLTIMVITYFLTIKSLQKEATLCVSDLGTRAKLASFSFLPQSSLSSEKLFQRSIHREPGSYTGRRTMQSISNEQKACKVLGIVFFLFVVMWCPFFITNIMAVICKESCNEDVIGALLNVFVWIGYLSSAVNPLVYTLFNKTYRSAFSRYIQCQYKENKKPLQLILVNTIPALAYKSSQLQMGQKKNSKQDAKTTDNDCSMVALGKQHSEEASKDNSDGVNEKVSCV
# Chain of Beta-2 adrenergic receptor (Homo sapiens) (P07550 whole entry, looked up): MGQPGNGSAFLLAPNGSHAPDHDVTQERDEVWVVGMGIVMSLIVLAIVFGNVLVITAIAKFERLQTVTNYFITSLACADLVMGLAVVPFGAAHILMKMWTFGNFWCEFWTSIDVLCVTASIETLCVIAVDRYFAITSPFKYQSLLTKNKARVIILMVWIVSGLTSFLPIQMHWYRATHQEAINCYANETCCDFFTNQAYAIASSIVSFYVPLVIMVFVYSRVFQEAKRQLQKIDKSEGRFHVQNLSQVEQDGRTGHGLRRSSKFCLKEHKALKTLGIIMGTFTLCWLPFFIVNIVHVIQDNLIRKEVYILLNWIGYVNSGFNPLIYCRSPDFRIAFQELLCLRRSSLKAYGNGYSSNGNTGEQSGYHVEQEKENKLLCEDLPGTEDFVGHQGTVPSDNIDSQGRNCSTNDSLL
# Chain of KiSS-1 receptor (Homo sapiens) (Q969F8 whole entry, looked up): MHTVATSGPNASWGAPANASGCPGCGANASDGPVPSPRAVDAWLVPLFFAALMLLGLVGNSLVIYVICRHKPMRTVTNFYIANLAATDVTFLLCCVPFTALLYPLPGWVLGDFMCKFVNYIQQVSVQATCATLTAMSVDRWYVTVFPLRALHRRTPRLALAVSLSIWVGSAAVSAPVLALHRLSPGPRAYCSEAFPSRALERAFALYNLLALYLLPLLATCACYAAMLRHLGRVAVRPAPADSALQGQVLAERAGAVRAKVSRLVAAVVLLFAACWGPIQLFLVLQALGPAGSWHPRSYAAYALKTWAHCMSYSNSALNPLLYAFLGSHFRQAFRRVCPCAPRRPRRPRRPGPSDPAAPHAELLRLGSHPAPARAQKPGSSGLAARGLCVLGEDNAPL
# Chain of Muscarinic acetylcholine receptor M1 (Homo sapiens) (P11229 whole entry, looked up): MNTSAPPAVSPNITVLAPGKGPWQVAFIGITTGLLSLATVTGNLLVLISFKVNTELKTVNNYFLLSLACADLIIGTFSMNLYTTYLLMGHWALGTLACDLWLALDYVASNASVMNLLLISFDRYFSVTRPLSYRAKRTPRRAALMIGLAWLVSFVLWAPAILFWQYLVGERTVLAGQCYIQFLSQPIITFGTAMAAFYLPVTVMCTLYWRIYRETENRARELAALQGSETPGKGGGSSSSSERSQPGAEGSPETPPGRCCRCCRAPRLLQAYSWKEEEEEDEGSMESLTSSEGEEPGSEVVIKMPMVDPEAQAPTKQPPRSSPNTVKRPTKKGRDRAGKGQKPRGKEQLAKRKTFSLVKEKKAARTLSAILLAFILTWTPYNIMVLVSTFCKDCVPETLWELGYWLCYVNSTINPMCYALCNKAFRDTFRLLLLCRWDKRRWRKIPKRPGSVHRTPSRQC
Structure (SMILES),Potency [1],Potency [2],Potency [3],outcome [4],outcome [5],Potency [6],Potency [7],Potency [8],Potency [9],Potency [10],Potency [11],Potency [12],Potency [13],Potency [14],Potency [15],Potency [16],Potency [17],Potency [18],Potency [19],Potency [20]
CCOC(=O)[C@H](CCc1ccccc1)N[C@H]1CS[C@H](c2cccs2)CN(CC(=O)O)C1=O,inactive,inactive,inactive,inactive,inactive,inactive,inactive,inactive,inactive,inactive,inactive,inactive,inactive,inactive,inactive,inactive,inactive,inactive,inactive,–
Cc1cccc(C)c1NC(=O)c1ccccc1C(=O)O,inactive,inactive,inactive,inactive,inactive,inactive,inactive,inactive,inactive,inactive,inactive,inactive,inactive,inactive,inactive,inactive,inactive,inactive,inactive,–
COC(=O)c1cccc(Cl)c1,inactive,inactive,inactive,inactive,inactive,inactive,inactive,inactive,inactive,inactive,inactive,inactive,21.6 µM (active),inactive,inactive,inactive,inactive,inactive,inactive,inactive
CCC(C=O)CC,inactive,inactive,inactive,inactive,inactive,inactive,inactive,inactive,inactive,inactive,inactive,inactive,inactive,inactive,inactive,inactive,inactive,inactive,inactive,inactive
CC(CO)(CO)C(=O)O,inactive,inactive,inactive,inactive,inactive,inactive,inactive,inactive,inactive,inactive,inactive,inactive,inactive,inactive,inactive,inactive,inactive,inactive,inactive,inactive
CCC(C)C(=O)OC (stereo unspecified),inactive,inactive,inactive,inactive,inactive,inactive,inactive,inactive,inactive,inactive,inactive,inactive,inactive,inactive,inactive,inactive,inactive,inactive,inactive,inactive
O=C1CCCC(=O)C1,inactive,inactive,inactive,inactive,inactive,inactive,inactive,inactive,inactive,inactive,inactive,inactive,inactive,inactive,inactive,inactive,inactive,inactive,inactive,inactive
Cc1cc(=O)oc2cc(O[C@@H]3SC[C@@H](O)[C@H](O)[C@H]3O)ccc12,inactive,inactive,inactive,inactive,inactive,inactive,inactive,inactive,inactive,inactive,inactive,inactive,inactive,inactive,inactive,inactive,inactive,inactive,inactive,inactive
C=CC1CC2C=CC1C2 (stereo unspecified),inactive,inactive,inactive,inactive,inactive,inactive,inactive,inactive,inactive,inactive,inactive,inactive,inactive,inactive,inactive,inactive,inactive,inactive,inactive,inactive
CCCCCOC(=O)CCCC,inactive,inactive,inactive,inactive,inactive,inactive,inactive,inactive,inactive,inactive,inactive,inactive,inactive,inactive,inactive,inactive,inactive,inactive,inactive,inactive
CCCCCCCCCCCCCC(=O)OCC(O)CO (stereo unspecified),inactive,inactive,inactive,inactive,inactive,inactive,inactive,inactive,inactive,inactive,inactive,inactive,inactive,inactive,inactive,inactive,inactive,inactive,inactive,inactive
OCCC(O)CO (stereo unspecified),inactive,inactive,inactive,inactive,inactive,inactive,inactive,inactive,inactive,inactive,inactive,inactive,inactive,inactive,inactive,inactive,inactive,inactive,inactive,inactive
Cc1cc(N)c(S(=O)(=O)O)cc1Cl,inactive,inactive,inactive,inactive,inactive,inactive,inactive,inactive,inactive,inactive,inactive,inactive,inactive,inactive,inactive,inactive,–,inactive,inactive,inactive
OC(CCN1CCCC1)(c1ccccc1)C1CCCCC1 (stereo unspecified),inactive,inactive,inactive,inactive,inactive,inactive,inactive,inactive,inactive,inactive,inactive,inactive,inactive,inactive,inactive,inactive,–,inactive,inactive,inactive
